The values below come from PubChem BioAssay AID1479148 (National Center for Advancing Translational Sciences (NCATS), 2020).

Records with an inconclusive call do not appear. The source made the active and inactive calls. Calls follow the shape of the full dose curve.

A short description of this assay: Confirmatory qHTS for inhibitors of SARS-S pseudo-typed particle cell entry. (Quantitative high-throughput screening tests each substance at several concentrations.)

With `CN1CCCCC1CCN1c2ccccc2Sc2ccc(S(C)=O)cc21` (stereo not given), the Potency was 27.1 µM (active).
The value for `CCN(CC)Cc1cc(Nc2ccnc3cc(Cl)ccc23)ccc1O` was 8.57 µM (active).
As to `CN(C)CCC=C1c2ccccc2C(C)(C)c2ccccc21`, the Potency was 10.8 µM (active).
In the case of `COc1cc2c(cc1Cc1cccc(Cl)c1F)c(=O)c(C(=O)O)cn2[C@H](CO)C(C)C`, the Potency was 0.0607 µM (active).
The value for `COc1cccc2c1C(=O)c1c(O)c3c(c(O)c1C2=O)C[C@@](O)(C(C)=O)C[C@@H]3O[C@H]1C[C@H](N)[C@H](O)[C@H](C)O1` was 2.15 µM (active); that for `COc1cc(NS(C)(=O)=O)ccc1Nc1c2ccccc2nc2ccccc12` was 0.961 µM (active); that for `CO[C@@]12[C@H](COC(N)=O)C3=C(C(=O)C(C)=C(N)C3=O)N1C[C@@H]1N[C@@H]12` was 6.07 µM (active).
Then `O=c1ccc2ccccc2o1`, with “inactive”; and `CC(C)(C)NCC(O)COc1ccccc1C1CCCC1` (stereo not given), with 3.41 µM (active).
With `Cc1ccc(NC(=O)c2ccc(CN3CCN(C)CC3)cc2)cc1Nc1nccc(-c2cccnc2)n1`, the Potency is 30.4 µM (active).
As to `CCn1cc(C(=O)O)c(=O)c2cc(F)c(N3CCNC(C)C3)c(F)c21` (stereo not given), the Potency result was “inactive”.
For `N#CC(c1ccc(Cl)cc1)c1c(Cl)cc(-n2ncc(=O)[nH]c2=O)cc1Cl` (stereo not given), the Potency is 19.2 µM (active).
In the case of `CC[C@@]1(O)C(=O)OCc2c1cc1n(c2=O)Cc2cc3c(CN(C)C)c(O)ccc3nc2-1`, the Potency was 0.764 µM (active).
With `O=C1c2c(O)ccc(O)c2C(=O)c2c(NCCNCCO)ccc(NCCNCCO)c21`, the Potency was 0.121 µM (active).
Consider `O=c1c(C2CC(c3ccc(-c4ccc(Br)cc4)cc3)Cc3ccccc32)c(O)sc2ccccc12` (stereo not given), for which the Potency was 13.6 µM (active).
